BAZ2B block: qHTS Assay for Inhibitors of BAZ2B; AlphaScreen BAZ2B-H3K14Ac peptide displacement; Potency, µM (highest dose often 114 µM), for inactives: top-dose activity change, negative = inhibition, most hits filed as inhibitors; 360,000 tested, 4.4% active; also: % is scaled to controls: 0 for no effect and ±100 for the full control effect; nearly all actives have a fitted effect of over 60% in size
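AlphaScreen displacement of biotin-H3(5-23)K14Ac peptide (50 nM final) from BAZ2B (50 nM final) in PBS pH 7.4, 0.01% Tween-20; complex preformed 30 min RT, then compounds (top 110 uM) 30 min RT, beads 20 min dark.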
HP1b chromo inh: HTS for Inhibitors of HP1-beta Chromodomain Interactions with Methylated Histone Tails | AlphaScreen HP1-beta / biotin-H3K9me3 peptide binding | Potency, µM (series often up to 114 µM), for the others: top-dose activity change, negative = inhibition, hits mostly inhibitors | 390,000 tested, 0.56% active; also: nearly all actives have a fitted effect of over 70% in size
Target sequence (P83916 whole entry, looked up): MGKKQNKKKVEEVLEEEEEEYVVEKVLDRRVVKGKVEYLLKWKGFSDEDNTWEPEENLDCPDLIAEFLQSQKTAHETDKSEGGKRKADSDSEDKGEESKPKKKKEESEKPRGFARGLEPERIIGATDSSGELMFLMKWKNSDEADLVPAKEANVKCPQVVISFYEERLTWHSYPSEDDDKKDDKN
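Compound inhibition of the preformed complex between 50 nM HP1-beta and 50 nM biotinylated H3K9me3 peptide was read by AlphaScreen. Buffer was PBS pH 7.4 with 0.01% Tween-20. Incubations ran 30 min at room temperature, with 10 ug/mL donor/acceptor beads.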
TDP1 block: qHTS Assay for Inhibitors of Tyrosyl-DNA Phosphodiesterase (TDP1); recombinant TDP1, AlphaScreen DNA substrate cleavage; Potency, µM (doses to about 130 µM), for the others: top-dose activity change, negative = inhibition, usual class: inhibitors; 350,000 tested, 0.28% active; also: % is scaled to controls: 0 for no effect and ±100 for the full control effect; nearly all actives have a fitted effect of over 40% in size
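Tdp1 1 nM final; 15 min RT w/ cpd; substrate 15 nM, 5 min; beads 10 ug/ml, 10 min; AlphaScreen read. Neg ctrl: no enzyme.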
Sfp inh: qHTS Assay for Inhibitors of Bacillus subtilis Sfp phosphopantetheinyl transferase (PPTase). 4'-phosphopantetheinyl transferase ffp (Bacillus subtilis), Q9F4F7. Biochemical Sfp PPTase activity, qHTS. Potency, µM, inactives show largest response in the series, negative = inhibition, actives largely listed as inhibitors. 310,000 tested, 3.5% active. AID 1490, 2009;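 also: the enzyme is Sfp with the accession as filed and its product quenches rhodamine fluorescence; 0% = enzyme reaction without inhibitor and -100% = no enzyme wells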
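Reaction rates are the 30-min fluorescence difference (ex 525, em 598 nm) in wells containing 15 nM Sfp, 5 uM rhodamine-CoA and 12.5 uM BHQ-2-YbbR at pH 7.6 with 10 mM MgCl2.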
G9a inh: qHTS Assay for Inhibitors of Histone Lysine Methyltransferase G9a. Histone-lysine N-methyltransferase EHMT2 (Homo sapiens), Q96KQ7. G9a H3K9 monomethylation, AlphaScreen, 2 h. Potency, µM (doses to about 102 µM), for the others: top-dose activity, negative = inhibition, usual class: inhibitors. 350,000 tested, 8.8% active; also: % is scaled to controls: 0 for no effect and ±100 for the full control effect; nearly all actives have a fitted effect of over 75% in size
Target sequence (Q96KQ7 913-1193 limits assumed): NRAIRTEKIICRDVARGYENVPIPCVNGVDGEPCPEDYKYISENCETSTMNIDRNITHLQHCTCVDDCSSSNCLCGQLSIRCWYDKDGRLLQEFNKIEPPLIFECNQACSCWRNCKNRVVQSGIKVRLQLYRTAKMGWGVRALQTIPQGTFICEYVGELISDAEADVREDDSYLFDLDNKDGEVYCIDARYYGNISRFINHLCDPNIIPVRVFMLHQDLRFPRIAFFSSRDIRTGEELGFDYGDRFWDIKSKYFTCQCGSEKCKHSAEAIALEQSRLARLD
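Methyltransferase reactions run at room temperature for 2 h (20 nM enzyme, 500 nM biotin-H3K9 peptide, 20 uM SAM) after a 15 min compound preincubation; product detected by AlphaScreen beads and anti-H3K9me1 antibody.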
JMJD2A Tudor: qHTS Assay for Inhibitors of JMJD2A-Tudor Domain; Potency, µM (highest dose often 114 µM), for inactives: at the highest dose activity change, negative = inhibition, hits mostly inhibitors; 390,000 tested, 4.4% active; AlphaScreen JMJD2A-Tudor / H3K4me3 peptide binding; also: % is scaled to controls: 0 for no effect and ±100 for the full control effect; nearly all actives have a fitted effect of over 50% in size
Numbers without * were called inactive; u = inconclusive; x = not tested or not shown; [ ] = dose if it differs, or a comment. Most compounds without a hit are left out; they make up all but 12% or so of the library. Calls follow the shape of the dose curve; as a rule, active = well fitted curve in the direction sought with a large enough effect; inconclusive = small, poorly fitted or top-dose-only effect, or another doubt; inactive = no such curve, though single readings can be large; an effect the other way counts as inactive or inconclusive. Potency is read from the fitted curve at half-maximal effect.

SMILES	BAZ2B block	HP1b chromo inh	TDP1 block	Sfp inh	G9a inh	JMJD2A Tudor
CCOc1ccc(NC2CCCCC2NS(=O)(=O)c2ccccc2)cc1 (centres undefined)	45µM*	u	12%	8%	u	56µM*
COc1ccc(OCC(=O)NNC(=O)C(=O)Nc2ccccc2)cc1	x	27%	0%	x	x	-3%
Cc1ccc2nsnc2c1N	0%	19%	0%	-6%	x	-9%
Cc1ccc(CCC(=O)Nc2ccc([N+](=O)[O-])cc2)o1	-36%	-4%	x	-15%	x	-17%
Cc1ccc(C2/C(=C(\O)c3ccc4c(c3)OCCO4)C(=O)C(=O)N2CCCN(C)C)o1 (centres undefined)	-33%	x	-2%	-10%	45µM*	x
CNS(=O)(=O)c1cc(C(=O)O)ccc1OC	-17%	12%	-3%	26%	8%	13µM*
CCN(C(=O)Cn1cnc2onc(-c3ccc(F)cc3)c2c1=O)c1ccc(OC)cc1	7%[57.1 µM]	37%	4%	x	-20%[59 µM]	-12%
O=C(c1c(F)c(F)c(F)c(F)c1F)N1CCN(c2cccc(C(F)(F)F)c2)CC1	0%	u	-5%	-18%	u	14µM*
CCCCN(CCCNC(=O)c1cc(Nc2ccc(OC)c(OC)c2)nc2ccccc12)c1ccccc1	x	-22%	7%	x	-7%[59 µM]	u
Cc1cccc(NC(=O)c2ccc(Cl)c(S(=O)(=O)N3CCc4ccccc43)c2)n1	16%	12%	2%	x	-26%[12.7 µM]	-15%
O=C(NCCc1c[nH]c2ccccc12)C1CCN(S(=O)(=O)c2ccc(F)cc2)CC1	-27%	33%	x	6%	0%	-25%
Cc1ccc(S(=O)(=O)N2CCC[C@H]2C(=O)OCC(=O)N2CCc3ccccc32)cc1	x	30%	1%	x	x	-8%
COc1ccc(CCN2CC(C(=O)OCC(=O)N(C)Cc3ccccc3)CC2=O)cc1OC (centres undefined)	12%	15%	0%	x	12%[12.7 µM]	-17%
O=c1cc(CO)oc(CN2CCN(CCO)CC2)c1O	-30%	-2%	-4%	-26%	u	2.8µM*
Cc1ccc(NC2CCCN(C(=O)c3cn4cccc(C)c4n3)C2)cc1C (centres undefined)	-25%	6%	5%	15%	u	-18%
CSc1ccc(S(=O)(=O)NCC(=O)OCC(=O)NCc2cccs2)cc1[N+](=O)[O-]	-20%	7%	-13%	x	u	-8%
CCOC(=O)N/N=C/c1ccc(C)o1	-4%	5%	0%	26%	11%	-24%
COc1cc(/C=C2\SC(=S)N(NC(=O)c3cccnc3)C2=O)ccc1O	45µM*	-19%	0%	8%	u	-16%
COc1ccc(NC(=S)N(Cc2ccc(Cl)cc2)Cc2ccc(C(=O)O)cc2)cc1Cl	u	12%	-1%	50µM*	u	-25%
CNC(=O)c1[nH]cnc1C(=O)N[C@@H](C)C(=O)OCc1ccccc1	50µM*	65%	0%	-13%	-9%[12.7 µM]	-33%
CCN(CC)c1ccc(/C=C/c2ccc3ccc(OC)cc3[n+]2CC)cc1	40µM*	u	x	-21%	25µM*	13µM*
Cc1ccccc1C(=O)c1cccn1CC(=O)NCCN1CCN(c2cccc(C)c2C)CC1	u	u	5%	-5%	-6%[59 µM]	50µM*
CCOC(=O)c1c(-c2ccc(C)o2)csc1NC(=O)CN1CCOCC1	u	-7%	9%	45µM*	50µM*	u
COc1ccc(/C=C/C(=O)c2ccc(Cl)cc2)c(OC)c1	28%	83%	-4%	-16%	60%	11%
